Consider 13 compounds from the supplement of paper PMC10646978.

What all share (conditions): modulator concentration 10 µM
For assay [1], the system named is RAW-Dual (murine macrophage reporter line). Briefly: NF-kB reporter (SEAP) activity fold change vs agonist alone; higher = enhanced NF-kB activity. The method, boiled down: (§1)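 RAW-Dual murine macrophage reporter cells were seeded at 50 000 per well in 384-well plates and pre-incubated 1 hour at 37 °C with compound pin-transferred to 10 μM final. After 1 hour, a PRR agonist was added and cells incubated overnight. Supernatant NF-κB (SEAP, QUANTI-Blue, 620 nm absorbance) and IRF (Lucia luciferase, QUANTI-Luc, luminescence) signals were divided by the mean agonist-only control on the same plate to give fold change. Two replicate plates were averaged, with errors by propagation.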

For assay [2] the test system is unchanged. Briefly: IRF reporter (Lucia luciferase) activity fold change vs agonist alone; higher = enhanced IRF activity. The method in brief: as §1
The test system is the same in assay [3]. Briefly: viability score (confluency relative to resting cells, overnight) (fraction); higher = more viable, active = viable (0.7 or more). The method in brief:
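RAW-Dual macrophages in 384-well plates were exposed overnight to compound at 10 μM final. Confluency was imaged with IncuCyte, and two confluency masks were generated with IncuCyte software over all imaged wells. The viability score is confluency expressed relative to resting cells. Compounds were called viable if both masks exceeded 70% of resting cells.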

[4] abbreviates: agonist: CpG ODN 1826 0.5 ug/mL.

± gives the standard deviation.

With `Cc1ccc2nc(C)c(NC(=O)c3ccc4ccccc4n3)c(=O)n2c1`, the NF-kB reporter in assay [1] (setting [4]) was determined as 0.787 ± 0.25; in assay [1] (agonist: LPS 0.1 ug/mL) it was 1.03 ± 0.14; in assay [1] (agonist: MPLA […]), 0.823 ± 0.091. Moreover, the IRF reporter amounted to 0.793 ± 0.04 in assay [2] (agonist: 3'3'-cGAMP 10 ug/mL), 1.02 ± 0.061 in assay [2] (agonist: LPS 0.1 ug/mL) and 1.1 ± 0.23 in assay [2] (agonist: MPLA […]). For the same compound, the viability score in assay [3] was 0.994 (active).
For the compound `CC1(C)OC(=O)C=CC2(C)C1CC(O)C1(C)C2CCC2(C)C(c3ccoc3)OC(=O)C3OC321` (stereo unspecified), the NF-kB reporter in assay [1] (setting [4]) was 1.29 ± 0.35; in assay [1] (agonist: LPS 0.1 ug/mL) it was 1.1 ± 0.11; in assay [1] (agonist: MPLA […]), 1.06 ± 0.14. The IRF reporter in assay [2] (agonist: 3'3'-cGAMP 10 ug/mL) amounted to 0.944 ± 0.032; in assay [2] (agonist: LPS 0.1 ug/mL), 1.22 ± 0.15; in assay [2] (agonist: MPLA […]), 1.24 ± 0.17. In assay [3], the viability score was 0.99 (active).
`Cc1cc(-c2ccc(N=Cc3ccc(Cl)c([N+](=O)[O-])c3)c(C)c2)ccc1N=Cc1ccc(Cl)c([N+](=O)[O-])c1`: the results for the NF-kB reporter in assay [1] (setting [4]), in assay [1] (agonist: LPS 0.1 ug/mL) and in assay [1] (agonist: MPLA […]) were 1.01 ± 0.056, 1.01 ± 0.073 and 1.02 ± 0.065, respectively. The IRF reporter is 0.821 ± 0.031 in assay [2] (agonist: 3'3'-cGAMP 10 ug/mL), 1.38 ± 0.11 in assay [2] (agonist: LPS 0.1 ug/mL) and 1.13 ± 0.19 in assay [2] (agonist: MPLA […]). In addition, the viability score in assay [3] is 1 (active).
On to `CCOC(=O)C(CC)Oc1ccc2c(C)c(CC)c(=O)oc2c1` (stereo unspecified), for which the NF-kB reporter in assay [1] (setting [4]) was determined as 0.955 ± 0.063; in assay [1] (agonist: LPS 0.1 ug/mL) it was 0.875 ± 0.071; in assay [1] (agonist: MPLA […]), 0.976 ± 0.035. For the same compound, the IRF reporter in assay [2] (agonist: 3'3'-cGAMP 10 ug/mL) is 0.832 ± 0.03; in assay [2] (agonist: LPS 0.1 ug/mL), 0.852 ± 0.13; in assay [2] (agonist: MPLA […]), 0.848 ± 0.27. Further, the viability score in assay [3] is 0.986 (active).
As for `COc1ccc(C=CC(=O)O)cc1OC`, the NF-kB reporter in assay [1] (setting [4]) was 1.03 ± 0.077; in assay [1] (agonist: LPS 0.1 ug/mL), 1.1 ± 0.059; in assay [1] (agonist: MPLA […]), 1 ± 0.022. Also, the values for the IRF reporter in assay [2] (agonist: 3'3'-cGAMP 10 ug/mL), in assay [2] (agonist: LPS 0.1 ug/mL) and in assay [2] (agonist: MPLA […]) were 1.03 ± 0.06, 0.954 ± 0.078 and 0.973 ± 0.095, respectively. Also, in assay [3], the viability score was 0.996 (active).
With `COc1cc(Cl)cc(C=NNC(=O)c2cc(C)n[nH]2)c1O`, the NF-kB reporter in assay [1] (setting [4]) was 1.16 ± 0.09; in assay [1] (agonist: LPS 0.1 ug/mL) it was 0.793 ± 0.038; in assay [1] (agonist: MPLA […]), 0.943 ± 0.082. Also, the IRF reporter in assay [2] (agonist: 3'3'-cGAMP 10 ug/mL) was determined as 0.785 ± 0.066; in assay [2] (agonist: LPS 0.1 ug/mL), 1.46 ± 0.088; in assay [2] (agonist: MPLA […]) it was 1.62 ± 0.14. In assay [3], the viability score was 0.968 (active).
On to `CC(C)c1cc(C(=O)N2Cc3ccc(CN4CCN(C)CC4)cc3C2)c(O)cc1O`, for which the NF-kB reporter worked out at 0.0684 ± 0.0053 in assay [1] (setting [4]), 0.106 ± 0.0088 in assay [1] (agonist: LPS 0.1 ug/mL) and 0.311 ± 0.052 in assay [1] (agonist: MPLA […]). Moreover, the IRF reporter was 0.509 ± 0.3 in assay [2] (agonist: 3'3'-cGAMP 10 ug/mL), 0.971 ± 0.37 in assay [2] (agonist: LPS 0.1 ug/mL) and 0.991 ± 0.44 in assay [2] (agonist: MPLA […]). Also, the viability score in assay [3] is 0.762 (active).
With `O=[N+]([O-])c1ccc(-n2cccc2C=NNc2nc(N3CCOCC3)nc(N3CCOCC3)n2)cc1`, the NF-kB reporter in assay [1] (setting [4]) came to 0.961 ± 0.42; in assay [1] (agonist: LPS 0.1 ug/mL), 1.09 ± 0.085; in assay [1] (agonist: MPLA […]), 1.14 ± 0.13. Moreover, the results for the IRF reporter in assay [2] (agonist: 3'3'-cGAMP 10 ug/mL), in assay [2] (agonist: LPS 0.1 ug/mL) and in assay [2] (agonist: MPLA […]) were 0.691 ± 0.022, 0.999 ± 0.1 and 1.25 ± 0.16, respectively. Further, the viability score in assay [3] is 1 (active).
As to `CCC(=O)Nc1ccc(NC(=O)c2ccccc2OC)cc1`, the NF-kB reporter in assay [1] (setting [4]) is 0.932 ± 0.086; in assay [1] (agonist: LPS 0.1 ug/mL), 1.04 ± 0.083; in assay [1] (agonist: MPLA […]) it was 0.997 ± 0.064. For the same compound, the IRF reporter came to 1 ± 0.042 in assay [2] (agonist: 3'3'-cGAMP 10 ug/mL), 1.25 ± 0.087 in assay [2] (agonist: LPS 0.1 ug/mL) and 0.969 ± 0.076 in assay [2] (agonist: MPLA […]). The viability score in assay [3] was 1.01 (active).
Take `COC(=O)C1=CN(CC2CCCO2)C=C(C(=O)OC)C1c1ccsc1` (stereo unspecified): the NF-kB reporter turned out to be 0.898 ± 0.087 in assay [1] (setting [4]), 0.845 ± 0.057 in assay [1] (agonist: LPS 0.1 ug/mL) and 1.12 ± 0.13 in assay [1] (agonist: MPLA […]). The values for the IRF reporter in assay [2] (agonist: 3'3'-cGAMP 10 ug/mL), in assay [2] (agonist: LPS 0.1 ug/mL) and in assay [2] (agonist: MPLA […]) were 0.895 ± 0.041, 1.41 ± 0.082 and 1.43 ± 0.18, respectively. Besides, in assay [3], the viability score is 1.01 (active).
Regarding `O=C(CCCCCN1C(=O)c2cccc3cccc(c23)C1=O)NCCO`, the NF-kB reporter stood at 0.954 ± 0.082 in assay [1] (setting [4]), 1.01 ± 0.082 in assay [1] (agonist: LPS 0.1 ug/mL) and 0.872 ± 0.074 in assay [1] (agonist: MPLA […]). Moreover, the IRF reporter in assay [2] (agonist: 3'3'-cGAMP 10 ug/mL) came out at 0.886 ± 0.036; in assay [2] (agonist: LPS 0.1 ug/mL), 1.29 ± 0.086; in assay [2] (agonist: MPLA […]), 1.19 ± 0.14. Moreover, the viability score in assay [3] is 1 (active).
Regarding `O=C(NC(=S)Nc1cccc([N+](=O)[O-])c1)c1cccc(I)c1`, the NF-kB reporter in assay [1] (setting [4]) worked out at 0.944 ± 0.1; in assay [1] (agonist: LPS 0.1 ug/mL) it was 1.08 ± 0.072; in assay [1] (agonist: MPLA […]), 0.985 ± 0.044. The IRF reporter in assay [2] (agonist: 3'3'-cGAMP 10 ug/mL) turned out to be 0.794 ± 0.1; in assay [2] (agonist: LPS 0.1 ug/mL) it was 1.09 ± 0.14; in assay [2] (agonist: MPLA […]), 1.02 ± 0.17. Moreover, the viability score in assay [3] is 1 (active).
For `O=[N+]([O-])c1ccc2nc(S)sc2c1`, the figures for the NF-kB reporter in assay [1] (setting [4]), in assay [1] (agonist: LPS 0.1 ug/mL) and in assay [1] (agonist: MPLA […]) were 0.847 ± 0.068, 1.11 ± 0.15 and 1.11 ± 0.027, respectively. The IRF reporter in assay [2] (agonist: 3'3'-cGAMP 10 ug/mL) worked out at 0.82 ± 0.082; in assay [2] (agonist: LPS 0.1 ug/mL), 0.986 ± 0.12; in assay [2] (agonist: MPLA […]) it was 1.03 ± 0.15. For the same compound, in assay [3], the viability score was 0.992 (active).
